The values below come from PubChem BioAssay (NCATS).

Holding throughout (test): qHTS profiling for inhibitors of Plasmodium falciparum proliferation (AID 504749); note: nearly all actives have a fitted effect of over 60% in size
What all share (settings): P. falciparum in erythrocytes, SYBR Green DNA, 72 h; series mostly up to 12.8 µM

The subject of experiment [1] is AA1029. In a few lines: (§1)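 P. falciparum-infected erythrocytes (0.3% parasitemia, 2.5% hematocrit) incubated with compound 72 h at 37 C, 5% CO2. Parasite DNA detected by SYBR Green after lysis, overnight at room temperature; normalised to 0.29 uM artemisinin and DMSO.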
Experiment [2] relates to C2A. In a few lines: as §1
Experiment [3] deals with CP211. In a few lines:
as §1

Experiment [4] deals with CP217. In a few lines: as §1
Experiment [5] relates to CP237. In a few lines:
as §1

Experiment [6] relates to CP252. In a few lines: as §1
Experiment [7] deals with CP269. In a few lines: as §1
The test system of experiment [8] is CP286. In a few lines: as §1
In experiment [9] the test system is CP291. In a few lines:
as §1

Experiment [10] concerns CP305. In a few lines:
as §1

Experiment [11] concerns CP315. In a few lines: as §1
Experiment [12] deals with CP335. In a few lines: as §1
Experiment [13] has as its system DFO2036. In a few lines: as §1
For experiment [14], the system named is DIV30. In a few lines:
as §1

Experiment [15] has as its system ECU. In a few lines:
as §1

For experiment [16], the system named is HB3. In a few lines: as §1
The subject of experiment [17] is P93_24. In a few lines: as §1
For experiment [18], the system named is P94_40. In a few lines: as §1
The test system of experiment [19] is PC26. In a few lines: as §1
The test system of experiment [20] is TAB165. In a few lines:
as §1

Results filed as inconclusive are left out. Activity calls are given as the source filed them. Calls come from the whole dose curve; as a rule, active = well fitted inhibition curve with a large enough effect; inconclusive = small, poorly fitted or top-dose-only effect; inactive = flat fitted curve, though single readings scatter.
Potency is the fitted concentration of half-maximal effect.

Consider `CC[C@]1(C)CC(=O)NC1=O`, for which the Potency entry in experiment [1], in experiment [2], in experiment [3], in [4], in [5] and in experiment [6] was “inactive” in each case. The Potency result in experiment [7], in experiment [8], in experiment [9], in experiment [10], in experiment [11] and in experiment [12] was “inactive” throughout. The Potency entry in experiment [13], in experiment [14], in experiment [15], in [16], in [17] and in experiment [18] was “inactive” throughout. For the same compound, the Potency entry in experiment [19] and in experiment [20] was “inactive” in each case.

As to `CC[C@H](NC(C)C)[C@H](O)c1ccc(O)c(O)c1`, the Potency entry in [1], in experiment [2], in experiment [3], in experiment [4], in experiment [5] and in experiment [6] was “inactive” throughout. Moreover, the Potency entry in experiment [7], in experiment [8], in experiment [9], in experiment [10], in [11] and in experiment [12] was “inactive” in each case. The Potency result in experiment [13], in experiment [14], in [15], in [16], in experiment [17] and in [18] was “inactive” in each case. Moreover, the Potency entry in [19] and in [20] was “inactive” each time.

As for `N[C@@H](CO)C(=O)NNCc1ccc(O)c(O)c1O`, the Potency result in [1], in [2], in [3], in [4], in [5] and in [6] was “inactive” each time. For the same compound, the Potency result in experiment [7], in experiment [8], in experiment [9], in experiment [10], in experiment [11] and in experiment [12] was “inactive” in each case. Further, the Potency result in [13], in experiment [14], in experiment [15], in experiment [16], in experiment [17] and in experiment [18] was “inactive” each time. The Potency result in experiment [19] and in experiment [20] was “inactive” in each case.

Consider `CC(C)(C)NC[C@H](O)c1cc(O)cc(O)c1`, for which the Potency result in experiment [1], in experiment [2], in [4], in experiment [5], in [6] and in experiment [7] was “inactive” each time. Besides, the Potency entry in experiment [8], in [9], in experiment [10], in experiment [11], in [12] and in [13] was “inactive” each time. For the same compound, the Potency entry in [14], in [15], in [16], in experiment [17], in experiment [18] and in experiment [19] was “inactive” throughout. Also, the Potency entry in experiment [20] was “inactive”.

`CC1(C)O[C@@H]2C[C@H]3[C@H]4C[C@H](F)C5=CC(=O)C=C[C@@]5(C)[C@@H]4[C@H](O)C[C@]3(C)[C@]2(C(=O)CO)O1`: the Potency result in experiment [1], in experiment [2], in experiment [3], in [4], in experiment [5] and in experiment [6] was “inactive” in each case. Also, the Potency entry in experiment [7], in [8], in experiment [9], in [10], in experiment [11] and in [12] was “inactive” each time. The Potency result in [13], in experiment [14], in experiment [15], in experiment [16], in experiment [17] and in [18] was “inactive” throughout. In addition, the Potency entry in experiment [19] and in experiment [20] was “inactive” throughout.

Turning to `C[C@@H](C(=O)O)c1ccc(C(=O)c2cccs2)cc1`, the Potency entry in experiment [1], in experiment [2], in experiment [3], in experiment [4], in experiment [5] and in experiment [6] was “inactive” throughout. The Potency result in [7], in experiment [8], in experiment [9], in experiment [10], in experiment [11] and in experiment [12] was “inactive” throughout. Also, the Potency result in experiment [13], in experiment [14], in experiment [15], in [16], in experiment [17] and in experiment [18] was “inactive” in each case. Moreover, the Potency result in experiment [19] and in experiment [20] was “inactive” in each case.

Consider `CC(C)(O/N=C(\C(=O)N[C@@H]1C(=O)N2C(C(=O)[O-])=C(C[n+]3ccccc3)CS[C@@H]12)c1csc(N)n1)C(=O)O`, for which the Potency result in experiment [1], in [2], in experiment [3], in experiment [4], in experiment [5] and in experiment [6] was “inactive” in each case. Also, the Potency entry in experiment [7], in experiment [8], in experiment [9], in [10], in experiment [11] and in experiment [12] was “inactive” each time. For the same compound, the Potency result in experiment [13], in experiment [14], in experiment [15], in experiment [16], in [17] and in experiment [18] was “inactive” each time. The Potency entry in experiment [19] and in experiment [20] was “inactive” in each case.

As to `CC(=O)O[C@@H](C)C[N+](C)(C)C`, the Potency result in experiment [1], in experiment [2], in experiment [3], in experiment [4], in experiment [5] and in [6] was “inactive” in each case. For the same compound, the Potency result in experiment [7], in experiment [8], in [9], in [10], in experiment [11] and in [12] was “inactive” throughout. The Potency result in experiment [13], in experiment [14], in experiment [15], in experiment [16], in experiment [17] and in experiment [19] was “inactive” in each case. In experiment [20], the Potency entry is “inactive”.

`Cn1c(=O)c2c(ncn2C[C@@H](O)CO)n(C)c1=O`: the Potency entry in experiment [1], in experiment [2], in experiment [3], in experiment [4], in [5] and in experiment [6] was “inactive” throughout. In addition, the Potency entry in [7], in experiment [8], in experiment [9], in experiment [10], in [11] and in experiment [12] was “inactive” throughout. Also, the Potency result in [13], in experiment [14], in experiment [15], in experiment [16], in [17] and in experiment [18] was “inactive” each time. Also, the Potency result in experiment [19] and in experiment [20] was “inactive” in each case.

Take `C/C=C\C(=O)N(CC)c1ccccc1C`: the Potency entry in experiment [1], in experiment [2], in experiment [3], in experiment [4], in experiment [5] and in experiment [6] was “inactive” each time. Further, the Potency entry in [7], in experiment [8], in [9], in experiment [10], in [11] and in experiment [12] was “inactive” in each case. Also, the Potency result in experiment [13], in experiment [14], in experiment [15], in experiment [16], in experiment [17] and in experiment [18] was “inactive” throughout. Further, the Potency result in experiment [19] and in experiment [20] was “inactive” each time.

Take `CCN(CC)CCC[C@H](C)Nc1c2ccc(Cl)cc2nc2ccc(OC)cc12`: the Potency in [1] was 631 nM (active); in [2], 447 nM (active); in experiment [3], 1510 nM (active); in experiment [4], 794 nM (active); in experiment [5], 316 nM (active); in experiment [6] it was 794 nM (active). In addition, the Potency in experiment [7] is 757 nM (active); in experiment [8], 282 nM (active); in experiment [9], 379 nM (active); in [10] it was 379 nM (active); in [11], 3010 nM (active); in experiment [12], 536 nM (active). The Potency in experiment [13] was 398 nM (active); in experiment [14], 1070 nM (active); in experiment [15], 447 nM (active); in experiment [16] it was 251 nM (active); in experiment [17] it was 562 nM (active); in experiment [18] it was 562 nM (active). Also, the Potency in experiment [19] was 675 nM (active); in experiment [20], 398 nM (active).
